In PubChem BioAssay (NCI):
The panel holds about 83,000 compounds, 20% with a hit somewhere; the sample as a whole holds those more often.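 Activity criterion: percent growth below 10, measured after cells in 96-well plates were exposed to a single compound concentration for 48 hours.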 Calls of active or inactive are those of the source.

What was measured:
Assay in all cases: NCI-60 one-dose screen, 48 h (100 = growth as untreated, 0 = no growth, -100 = all killed)
Settings in all cases: 10 µM unless noted
SR leukemia = tested on: SR leukemia
OVCAR-8 ovarian = tested on: OVCAR-8 ovarian
OVCAR-5 ovarian = tested on: OVCAR-5 ovarian
OVCAR-4 ovarian = tested on: OVCAR-4 ovarian
SK-OV-3 ovarian = tested on: SK-OV-3 ovarian
IGROV1 ovarian = tested on: IGROV1 ovarian
OVCAR-3 ovarian = tested on: OVCAR-3 ovarian
HS 578T breast = tested on: HS 578T breast
NCI/ADR-RES ovarian = tested on: NCI/ADR-RES ovarian
T-47D breast = tested on: T-47D breast
BT-549 breast = tested on: BT-549 breast
MDA-MB-435 melanoma = tested on: MDA-MB-435 melanoma
SW-620 colon = tested on: SW-620 colon
MCF7 breast = tested on: MCF7 breast
HCT-116 colon = tested on: HCT-116 colon
HCC-2998 colon = tested on: HCC-2998 colon
KM12 colon = tested on: KM12 colon

Measured: growth

CN(C)CCNc1nc2ccccc2c2c(=O)c3cc(F)ccc3sc12
active: SR leukemia -23.5% | MDA-MB-435 melanoma 1.18% | SW-620 colon -48% | HCT-116 colon -11.2% | HCC-2998 colon -64.5% | KM12 colon 8.53%
inactive: OVCAR-8 ovarian 40.2% | OVCAR-5 ovarian 76.9% | OVCAR-4 ovarian 29.9% | SK-OV-3 ovarian 77.1% | IGROV1 ovarian 49% | OVCAR-3 ovarian 38.1% | HS 578T breast 47.8% | NCI/ADR-RES ovarian 38.3% | T-47D breast 66.1% | BT-549 breast 64.4% | MCF7 breast 34.3%

C/C(=N/NC(N)=S)c1sc(Nc2cccc(Cl)c2)nc1C
inactive: SR leukemia 90.1% | OVCAR-8 ovarian 97.5% | OVCAR-5 ovarian 86.8% | OVCAR-4 ovarian 63.6% | SK-OV-3 ovarian 116% | IGROV1 ovarian 86% | OVCAR-3 ovarian 76.8% | HS 578T breast 88.2% | NCI/ADR-RES ovarian 86.7% | T-47D breast 30.9% | BT-549 breast 84.1% | MDA-MB-435 melanoma 84.5% | SW-620 colon 81.8% | MCF7 breast 76.1% | HCT-116 colon 74.4% | HCC-2998 colon 107% | KM12 colon 87.8%

O=C(Nc1ccc(Cl)cc1F)c1ccccc1O
inactive: SR leukemia 15.8% | OVCAR-8 ovarian 44.8% | OVCAR-5 ovarian 71.1% | OVCAR-4 ovarian 54.6% | SK-OV-3 ovarian 42.3% | IGROV1 ovarian 20.5% | OVCAR-3 ovarian 30.9% | HS 578T breast 41.6% | NCI/ADR-RES ovarian 34.5% | T-47D breast 29.9% | BT-549 breast 24.9% | MDA-MB-435 melanoma 41.3% | SW-620 colon 60.4% | MCF7 breast 47.6% | HCT-116 colon 34.6% | HCC-2998 colon 77.1% | KM12 colon 54.4%

COc1cc(C2CC(c3ccc(N(C)C)cc3)=NN2C(C)=O)cc(OC)c1OC (stereo not drawn)
active: SR leukemia -17.2% | OVCAR-3 ovarian -38.2% | HS 578T breast 0.792% | NCI/ADR-RES ovarian -24.4% | MDA-MB-435 melanoma -65.6%
inactive: OVCAR-8 ovarian 38.9% | OVCAR-5 ovarian 54.5% | OVCAR-4 ovarian 51.5% | SK-OV-3 ovarian 24.9% | IGROV1 ovarian 30.4% | T-47D breast 31.7% | BT-549 breast 45.1% | SW-620 colon 10.7% | MCF7 breast 11.5% | HCT-116 colon 20.6% | HCC-2998 colon 24.9% | KM12 colon 10.8%

O=c1c2cc(F)ccc2sc2c(NCCN3CCOCC3)nc3ccccc3c12
inactive: SR leukemia 28.3% | OVCAR-8 ovarian 81.4% | OVCAR-5 ovarian 89.5% | OVCAR-4 ovarian 67.5% | SK-OV-3 ovarian 85% | IGROV1 ovarian 74.6% | OVCAR-3 ovarian 76.8% | HS 578T breast 63.3% | NCI/ADR-RES ovarian 72.5% | T-47D breast 84.9% | BT-549 breast 82.3% | MDA-MB-435 melanoma 61.2% | SW-620 colon 42.4% | MCF7 breast 76.9% | HCT-116 colon 46.9% | HCC-2998 colon 59% | KM12 colon 26%

COc1ccc2sc3c(NCCCN(C)C)nc4ccccc4c3c(=O)c2c1
inactive: OVCAR-8 ovarian 61.9% | OVCAR-5 ovarian 89.8% | SK-OV-3 ovarian 74.9% | IGROV1 ovarian 54.2% | HS 578T breast 73% | NCI/ADR-RES ovarian 55.7% | T-47D breast 93.6% | BT-549 breast 69.4% | MCF7 breast 41.5%
active: SR leukemia -39.2% | OVCAR-4 ovarian -9.97% | OVCAR-3 ovarian -18.5% | MDA-MB-435 melanoma -46.9% | SW-620 colon -77.2% | HCT-116 colon -88.7% | HCC-2998 colon -90.8% | KM12 colon -47.2%

COc1cc2cc(Oc3ccc(NC(=O)Nc4ccc(Cl)c(Cl)c4)cc3)c(C)nc2cc1OCCN1CCOCC1
inactive: OVCAR-8 ovarian 91.1% | OVCAR-5 ovarian 127% | OVCAR-4 ovarian 85% | SK-OV-3 ovarian 111% | IGROV1 ovarian 97.8% | OVCAR-3 ovarian 106% | HS 578T breast 102% | NCI/ADR-RES ovarian 91.4% | T-47D breast 75.1% | BT-549 breast 72.5% | MDA-MB-435 melanoma 91.8% | SW-620 colon 104% | MCF7 breast 60.1% | HCT-116 colon 86.1% | KM12 colon 91.7%
active: SR leukemia 5.6%

O=c1c2cc(F)ccc2sc2c(N3CCNCC3)nc3ccccc3c12
inactive: OVCAR-8 ovarian 11% | OVCAR-5 ovarian 73.1% | SK-OV-3 ovarian 84.4% | IGROV1 ovarian 48% | HS 578T breast 46.3% | NCI/ADR-RES ovarian 18.7% | T-47D breast 27.9% | BT-549 breast 90.8%
active: SR leukemia -56.3% | OVCAR-4 ovarian -22.2% | OVCAR-3 ovarian -79.6% | MDA-MB-435 melanoma -87.1% | SW-620 colon -87.1% | MCF7 breast -74.1% | HCT-116 colon -46.3% | KM12 colon -82.4%

O=c1c2cc(C(F)(F)F)ccc2sc2c(NCCCNCCO)nc3ccccc3c12
inactive: OVCAR-5 ovarian 64.8% | SK-OV-3 ovarian 74.9% | IGROV1 ovarian 15% | BT-549 breast 86.1%
active: SR leukemia -39.4% | OVCAR-8 ovarian -3.45% | OVCAR-4 ovarian -41.6% | OVCAR-3 ovarian -73.8% | HS 578T breast -9.58% | NCI/ADR-RES ovarian 1.68% | T-47D breast -6.02% | MDA-MB-435 melanoma -73% | SW-620 colon -75.9% | MCF7 breast -59.7% | HCT-116 colon -72.8% | KM12 colon -67.8%

NCCOc1ncccc1/C=C1\C2C=CC=CC2C2C=CC(F)=CC12 (stereo not drawn)
active: SR leukemia 0.916% | HCC-2998 colon 4.37%
inactive: OVCAR-8 ovarian 25.7% | OVCAR-5 ovarian 31.3% | OVCAR-4 ovarian 68.3% | SK-OV-3 ovarian 20.1% | IGROV1 ovarian 29.9% | OVCAR-3 ovarian 35% | HS 578T breast 61.5% | NCI/ADR-RES ovarian 27.8% | T-47D breast 33.1% | BT-549 breast 84.7% | MDA-MB-435 melanoma 63.4% | SW-620 colon 13.3% | MCF7 breast 11.8% | HCT-116 colon 22.2% | KM12 colon 29%

CC([C@H]1CCC2C3CCC4C(=O)C(NC=O)=CC[C@]4(C)C3CC[C@@]21C)N(C)C (stereo partly drawn)
active: OVCAR-4 ovarian 6.05% | T-47D breast -12.7% | MDA-MB-435 melanoma -26% | SW-620 colon -48.5% | HCT-116 colon -7.83%
inactive: SR leukemia 54.3% | OVCAR-8 ovarian 55.9% | OVCAR-5 ovarian 93.2% | SK-OV-3 ovarian 75.8% | IGROV1 ovarian 37.8% | OVCAR-3 ovarian 24.6% | HS 578T breast 33.6% | NCI/ADR-RES ovarian 57.5% | BT-549 breast 49.5% | MCF7 breast 17.3% | HCC-2998 colon 19% | KM12 colon 17.8%

CNC(=O)c1cc(-n2ccc3cc(NC(=O)c4ccc(N5CCOCC5)c(C(F)(F)F)c4)ccc32)ccn1
inactive: SR leukemia 24.8% | OVCAR-8 ovarian 27.7% | OVCAR-5 ovarian 79.1% | OVCAR-4 ovarian 64.4% | SK-OV-3 ovarian 91.2% | IGROV1 ovarian 77.7% | OVCAR-3 ovarian 63.9% | HS 578T breast 47.1% | NCI/ADR-RES ovarian 45.7% | T-47D breast 25.8% | BT-549 breast 43.8% | MDA-MB-435 melanoma 76.4% | SW-620 colon 75.9% | MCF7 breast 60.6% | HCT-116 colon 38.7% | HCC-2998 colon 63.8% | KM12 colon 17.7%

CC1=C([Se]CC(OC(=O)[C@@H](CSSC(C)(C)C)NC(=O)OC(C)(C)C)C(=O)NC(C)(C)C)C(=O)c2ccccc2C1=O (stereo partly drawn)
inactive: SR leukemia 22%
active: OVCAR-8 ovarian -73.7% | OVCAR-5 ovarian -75.8% | OVCAR-4 ovarian -92.9% | SK-OV-3 ovarian -100% | IGROV1 ovarian 8.36% | OVCAR-3 ovarian -99.2% | HS 578T breast -11.2% | NCI/ADR-RES ovarian -78.9% | T-47D breast -50.3% | BT-549 breast -97.8% | MDA-MB-435 melanoma -91.2% | SW-620 colon -83.3% | MCF7 breast -25.9% | HCT-116 colon -73.8% | HCC-2998 colon -93.5% | KM12 colon -97.7%
